Assay results taken from PubChem BioAssay AID1852 (Sanford-Burnham Center for Chemical Genomics, 2009).
The campaign covered roughly 2,500 compounds. About 1,100 (44%) were called active. The set was probably picked from earlier hits. The list shows a part of the results. A number with no mark means an inactive call.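 How the source made its calls: active means inhibition above 50% at 4 µM in the single-point screen; inactive means inhibition of 50% or less.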

Assay: TNF-a-driven NF-kB reporter inhibitors, primary screen, selectivity assay for NOD1/NOD2 signaling inhibitor project, cell-based, HEK293T NF-kB-Luc, luminescence (AID 1852)
Settings: TNF-a induced, 14 h, at 4 µM, active compounds read high

| SMILES | inhibition |
| --- | --- |
| Cc1sc2ncnc(N3CCC(C(=O)N(C)CC(=O)Nc4ccccc4Cl)CC3)c2c1C | 50.3% (active) |
| C/C(=N\NC(=O)c1nnn(-c2nonc2N)c1CN(C)c1ccccc1)c1ccccn1 | -26.2% |
| Cc1ccc(S(=O)(=O)c2c(C(=O)c3ccccc3)cnc3cc4c(cc23)OCCO4)cc1 | 1.5% |
| O=C(/C(=C/c1ccc(Cl)cc1)c1nc2ccccc2[nH]1)c1cccs1 | 106% (active) |
| O=C(NC(NNc1ccc([N+](=O)[O-])cc1)(C(F)(F)F)C(F)(F)F)c1ccc(Cl)cc1 | 50.3% (active) |
| O=c1c(Cl)c(Cl)cnn1Cc1ccc(F)cc1 | 33.4% |
| Cc1onc(-c2ccccc2Cl)c1C(=O)Nc1nnc(-c2ccc(Br)cc2)s1 | -22.4% |
| COc1ccc(C)cc1S(=O)(=O)N1CCN(C(=O)c2ncoc2-c2ccc(F)cc2)CC1 | 14.4% |
| COc1cccc(NS(=O)(=O)c2ccc(Br)s2)c1 | -23.8% |
| Nc1ncc([N+](=O)[O-])c(N2CCCCCC2)n1 | 86.3% (active) |
| COc1cccc(OCCn2cc(C(C)=O)c3ccccc32)c1 | 26.8% |
| C/C(=N\NC(=O)c1cc2ccccc2cc1O)c1cc2ccccc2o1 | 105% (active) |
| Oc1c(CN2CCN(c3ccccc3)CC2)cc(Br)c2cccnc12 | 15.7% |
| Brc1ccc2ncnc(Nc3cccc4ccccc34)c2c1 | 104% (active) |
| O=C(Nc1ccccc1)C1=C(c2ccccc2)S(=O)(=O)CCS1(=O)=O | 60.9% (active) |
| COc1ccc(NS(=O)(=O)c2ccc(N/N=C(\C)c3ccncc3)c([N+](=O)[O-])c2)cc1 | 51.9% (active) |
| COc1ccc(CCNc2ncnc3c2oc2ccccc23)cc1OC | 54.8% (active) |
| O=C(Nc1ccc(N2CCN(c3ncccc3C(F)(F)F)CC2)nc1)c1cccs1 | 64.1% (active) |
| O=C(O)c1cccc(S(=O)(=O)Nc2ccccc2Cc2ccccc2)c1 | 14.3% |
| Cc1ccccc1/C=C1\Sc2ccc(C(=O)N3CCN(c4ccccn4)CC3)cc2N(C)C1=O | 22.2% |
| C=CCNC(=S)N/N=C(\C)c1ccccn1 | 111% (active) |
| COc1ccc(C(C)=O)cc1Cn1c(=O)cc(C)[nH]c1=O | 40.6% |
| Cn1cc([N+](=O)[O-])c(C(=O)Nc2cc(Oc3ccccc3)cc([N+](=O)[O-])c2)n1 | 73.2% (active) |
| O=C1NC(=O)/C(=C/c2ccccc2Oc2ccc(Cl)cc2)S1 | -26.6% |
| NS(=O)(=O)c1ccc(NC(=O)c2cc(Cl)ccc2Cl)cc1 | 14.7% |
| CC[C@H]1CN2CCc3cc(OC)c(OC)cc3[C@@H]2C[C@@H]1C[C@H]1NCCc2cc(OC)c(OC)cc21 | 102% (active) |
